From PubChem BioAssay
Compounds with a hit are over-represented: about 5.7% of the library has one in this group of screens.
Nrf2 block – blocks Nrf2 signaling. AID 504444. A549 ARE-Fluc reporter, luciferase luminescence, 18-24 h. Potency, µM (series often up to 46 µM), for inactives: at the top dose activity change, negative = inhibition, actives largely listed as inhibitors. 2.1% of 360,000 active; note: potency is the fitted concentration of half-maximal effect; nearly all actives have a fitted effect of over 60% in size
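Nrf2 activity is the BugLite luminescence, read 15 min after reagent at room temperature, following CellTiter-Fluor cytotoxicity readout (30 min, 37C). Compound titrations were applied for 18-24 h to 5000 A549 ARE_Fluc cells/well in 5% FBS OPTI-MEM.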
KB-V1 cytotox – kills drug-selected multidrug resistant KB-V1 cells; KB-V1 MDR cells viability, CellTiter-Glo, 72 h; Potency, µM (top dose mostly 46.1 µM), hits mostly cytotoxic; 3.4% of 400,000 active; note: potency is the fitted concentration of half-maximal effect; nearly all actives have a fitted effect of over 60% in size
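Cells of the MDR subline KB-V1 are plated, dosed with compound at multiple concentrations, and incubated 72 h at 37 degrees C; CellTiter-Glo is then added and luminescence read after 10 min.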
PI4K2A block – blocks human PI4K2A kinase activity; purified PI4K2A, ADP-Glo luminescence, 1 h; stronger effect = lower value; AID 1346378; activity change, negative = inhibition, % at 76.9 µM; 0.13% of 420,000 active; in the data active = activity change below about -50%; inconclusive = mostly about -30% to -49%;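 note: -100% = wells without enzyme as full effect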
Target sequence (Q9BTU6 whole entry, looked up): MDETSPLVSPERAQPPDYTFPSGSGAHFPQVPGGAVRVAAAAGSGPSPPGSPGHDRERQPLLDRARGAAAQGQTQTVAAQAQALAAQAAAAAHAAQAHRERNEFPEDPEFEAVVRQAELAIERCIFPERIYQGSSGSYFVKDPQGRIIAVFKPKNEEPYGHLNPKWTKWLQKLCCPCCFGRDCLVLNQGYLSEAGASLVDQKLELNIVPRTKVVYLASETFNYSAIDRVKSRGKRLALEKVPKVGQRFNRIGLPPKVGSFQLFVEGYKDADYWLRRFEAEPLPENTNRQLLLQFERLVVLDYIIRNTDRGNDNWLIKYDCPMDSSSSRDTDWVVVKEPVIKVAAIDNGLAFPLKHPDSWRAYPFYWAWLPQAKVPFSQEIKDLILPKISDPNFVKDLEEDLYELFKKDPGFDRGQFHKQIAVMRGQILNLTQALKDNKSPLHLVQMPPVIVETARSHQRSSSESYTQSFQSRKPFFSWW
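Compounds are screened against recombinant PI4K2A using PI as substrate and ATP, the latter dispensed at 300 microM. Reactions run one hour at ambient temperature before ADP-Glo detection; full inhibition defined by wells lacking enzyme.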
KB-3-1 tox – KB-3-1 parental cell cytotoxicity | KB-3-1 viability, CellTiter-Glo ATP luminescence, 72 h | Potency, µM (highest dose often 46.1 µM), actives largely listed as cytotoxic | 1.4% of 400,000 active; note: potency is the fitted concentration of half-maximal effect; nearly all actives have a fitted effect of over 60% in size
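Using CellTiter-Glo luminescence, growth of non-resistant KB-3-1 adenocarcinoma cells is assessed 72 h after pin-tool compound addition at 37 °C. Normalized responses across the concentration series yield fitted curves.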
A549 viability – A549 cytotoxicity, counter-screen for Nrf2 inhibitors | A549 ARE-Fluc cells, CellTiter-Fluor viability, 18-24 h | Potency, µM (doses to about 46 µM), for the others: at the top dose activity change, negative = cytotoxicity, most hits filed as inhibitors | 0.16% of 390,000 active | AID 504648; note: potency is the fitted concentration of half-maximal effect
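A549 ARE_Fluc cells in 5% FBS OPTI-MEM were exposed to compounds in concentration-response for 18-24 h at 37 deg C. Viability was read by CellTiter-Fluor fluorescence (Ex 405/Em 525) after 30 min, before the luciferase read.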
Giardia killer – Giardia lamblia killing; activity change, % at 7.66 µM, hits read low; Giardia lamblia trophozoite viability; AID 540267; 0.15% of 340,000 active; in the data active = activity change below about -80%; inconclusive = between about -30% and that limit;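 note: parasites exposed to compound for two days anaerobically before the ATP read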
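Trophozoites 100 cells/well + cpd; 48 hrs, 37 deg C, anaerobic. ATPLite 1-Step added, 15-30 min RT, luminescence read (ATP-based viability).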
* marks the source's active call; other numbers are inactive results; i = inactive; ? = inconclusive; · = no result given. Unless noted, calls come from the whole dose curve; as a rule, active = well fitted curve in the direction sought with a large enough effect; inconclusive = small, poorly fitted or top-dose-only effect, or another doubt; inactive = no such curve, though single readings can be large; an effect the other way counts as inactive or inconclusive. Unless noted, % is set by controls: 0 for no effect and ±100 for the full control effect.

SMILES | Nrf2 block | KB-V1 cytotox | PI4K2A block | KB-3-1 tox | A549 viability | Giardia killer
Cc1ccc(S(=O)(=O)N(C)c2ccccc2)cc1 | 14% | i | 16 | i | 0% | 3
O=C(c1[nH]c(C(F)(F)F)nc1-c1ccccc1)N1CCN(c2cccc(C(F)(F)F)n2)CC1 | · | ? | -4 | 5.2µM* | · | ·
Cc1cc(C(=O)COC(=O)c2cccc(O)c2)c(C)n1C1CC1 | 13µM* | i | -16 | i | -1% | -3
c1ccc(CNc2ncnc3c2ncn3Cc2ccccc2)cc1 | -18% | i | · | i | 0% | 10
COC(=O)C[C@H]1CC[C@H]2[C@H](COc3ccc(NS(=O)(=O)c4cccc(OC)c4)cc3C(=O)N2C)O1 | · | · | 0 | · | · | ·
C=CC[n+]1c(-c2ccc(OC)cc2)csc1NNC(=O)Nc1ccccc1 | 15µM* | 23µM* | 0 | i | -7% | 21
O=C(Nc1ccc2ccccc2c1)C1CC2CCC1C2 (stereo not drawn) | · | · | 0 | · | · | ·
CCOC(=O)Cn1cc(CN2C(C(=O)OC)CN(C3CC3)CCS2(=O)=O)nn1 (stereo not drawn) | · | · | -9 | · | · | ·
CCCSc1nsc(NC(=O)CC)n1 | 3% | i | -2 | i | -5% | -15
CCOC(=O)c1c(C)c(C(=O)NCc2ccco2)c(C)n1Cc1ccccc1 | · | 4.1µM* | -8 | i | -4% | 3
CN(C)c1ccc(/C=C2/CCc3ccccc32)cc1 | · | i | · | i | · | ·
CC(C)c1ccc(S(=O)(=O)c2cc3cc(Br)ccc3oc2=O)cc1 | -13% | ? | 3 | ? | 0% | 7
COc1ccc(OC)c(NC(=O)CN(c2ccc(C)cc2)S(=O)(=O)c2c(C)noc2C)c1 | ? | ? | -4 | ? | -5% | -17
COc1cc(/C=N/NC(=O)NC23CC4CC(CC(C4)C2)C3)ccc1OCC(N)=O | ? | i | -3 | i | -13% | -15
O=C(O)c1cccc(CSc2nnc(-c3ccc(Cl)cc3)o2)c1 | 9.2µM* | i | 1 | i | -1% | -24
O=C(c1ccccc1O)N(Cc1ccccc1)Cc1ccccc1 | 3% | · | · | · | 4% | ·
COC(=O)[C@]12C[C@H](CC(=O)NCC3CCCCC3)C(=O)N(Cc3ccco3)C1=C[C@H](C(C)C)O[C@@H]2C1CC1 | · | · | 1 | · | · | ·
c1ccc(CCNc2ccc3ncc(-c4cccc5ccccc45)n3n2)nc1 | · | 13µM* | -1 | i | · | ·
CCOC(=O)N1CCN(c2nc3ccccc3nc2C(C#N)S(=O)(=O)c2ccc(C)cc2)CC1 (stereo not drawn) | 6% | 3.7µM* | -3 | i | -6% | -3
CCN(CC)C(=O)c1cccc(-c2csc(C(O)c3ccc(F)c(OC)c3)n2)c1 (stereo not drawn) | · | ? | 3 | i | · | ·
CN(Cc1ccc(Cl)cc1Cl)C(=O)c1cccc(S(=O)(=O)NCc2ccccc2)c1 | -20% | 5.2µM* | -2 | ? | -12% | 4
COc1ccc2c(c1)Cc1sc(NC(=O)c3cccc(Cl)c3)nc1-2 | · | i | -13 | i | -12% | ·
CC(C)c1nc2ccccc2c2nnc(SCC(=O)NCc3ccco3)n12 | · | 4.1µM* | 2 | ? | -11% | 2
O=C(CSc1nc2c([nH]c3ccccc32)c(=O)n1-c1ccccc1)N1CCCC1 | · | · | 1 | · | -1% | ·
O=C(CN1C(=O)CCSc2ccccc21)Nc1ccc2c(c1)OCO2 | · | 18µM* | 1 | i | -6% | -20
SMILES | Nrf2 block | KB-V1 cytotox | PI4K2A block | KB-3-1 tox | A549 viability | Giardia killer
COCc1cc(O)c(O)c(O)c1-c1c(COC)cc(O)c(O)c1O | · | i | · | i | · | ·
Cc1ccc(S(=O)(=O)Nc2cccc(C(=O)NC3CCN(Cc4ccccc4)CC3)c2)cc1F | 10µM* | i | -3 | i | ? | 6
CN(c1ccc(C(=O)Nc2nccs2)cc1)S(=O)(=O)c1ccccc1 | · | ? | 1 | i | -1% | -8
Cc1c(NC(=O)C(F)(F)F)ccc2nc3c(=O)n(C)c(=O)n(C)c3nc12 | -24% | 13µM* | -8 | i | -23% | ·
Cc1ccc(NC(=O)c2ccccc2F)cc1S(=O)(=O)N1CCCCCC1 | 16µM* | ? | 2 | i | -11% | 2
COc1ccc(S(=O)(=O)N2CCN(CCCOc3ccc(F)cc3)CC2)cc1OC | 23µM* | ? | 2 | i | 0% | -8
